This note sets out measurements from article PMC5540273 (PLoS ONE, 2017).

Like-named read-outs stand apart in the source and are kept apart here.

One experiment relates to KIT-autoinhibited. The conditions noted are these: concentration: 1 μM, replicates: in singlicate; n = 1.
The next experiment relates to KIT. The following applies: concentration: 1 μM, replicates: in singlicate; n = 1.
In the next experiment the test system is LATS1. The following applies: concentration: 1 μM, replicates: in singlicate; n = 1.
The subject of the next experiment is LATS2. The conditions noted are these: concentration: 1 μM, replicates: in singlicate; n = 1.
The next experiment relates to LCK. The following applies: concentration: 1 μM, replicates: in singlicate; n = 1.
Another experiment concerns LIMK1. The following applies: concentration: 1 μM, replicates: in singlicate; n = 1.
Another experiment deals with LIMK2. The following applies: concentration: 1 μM, replicates: in singlicate; n = 1.
The next experiment relates to T1, LKB1.
T1 construct: gene STK11
The following applies: concentration: 1 μM, replicates: in singlicate; n = 1.

Another experiment concerns T2, LOK.
T2 construct: gene STK10
The conditions noted are these: concentration: 1 μM, replicates: in singlicate; n = 1.

In the next experiment the test system is LRRK2. The following applies: concentration: 1 μM, replicates: in singlicate; n = 1.
For another experiment, the system named is LTK. The following applies: n = 1.
The next experiment concerns LYN. The following applies: concentration: 1 μM, replicates: in singlicate; n = 1.
The next experiment relates to T3, LZK.
T3 construct: gene MAP3K13
The following applies: concentration: 1 μM, replicates: in singlicate; n = 1.

The next experiment has as its system MAK. The conditions noted are these: concentration: 1 μM, replicates: in singlicate; n = 1.
A further experiment deals with MAP3K15. The following applies: concentration: 1 μM, replicates: in singlicate; n = 1.
A further experiment relates to MAP3K1. The conditions noted are these: concentration: 1 μM, replicates: in singlicate; n = 1.
A further experiment relates to MAP3K2. The conditions noted are these: concentration: 1 μM, replicates: in singlicate; n = 1.
For a further experiment, the system named is MAP3K3. The following applies: concentration: 1 μM, replicates: in singlicate; n = 1.
The subject of the next experiment is MAP3K4. The following applies: concentration: 1 μM, replicates: in singlicate; n = 1.
In a further experiment the test system is MAP4K2. The following applies: concentration: 1 μM, replicates: in singlicate; n = 1.
[1] abbreviates: concentration: 1 μM, replicates: in singlicate.
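Note: KINOMEscan kinase panel screen.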

In the case of `O=C(NOCC1CC1)c1ccc(F)c(F)c1Nc1ccc(I)cc1Cl`, the “%Inh” value with KIT-autoinhibited is 0%; with KIT, 0%; with LATS1 it was 0%; in the experiment on LATS2, 7%; with LCK it was 0%; with LIMK1, 0%. Also, the “%Inh” value with LIMK2, in the experiment with LKB1, with LOK, in the experiment with LRRK2, with LTK (setting [1]) and in the experiment with LYN was 0% each time. Further, the “%Inh” value in the experiment with LZK, in the experiment with MAK, with MAP3K15, in the experiment with MAP3K1, in the experiment with MAP3K2 and in the experiment with MAP3K3 was 0% each time. Also, the “%Inh” value in the experiment with MAP3K4 and in the experiment with MAP4K2 was 0% each time.

Consider `O=c1cc(N2CCOCC2)nc2n(Cc3cccc(Cl)c3Cl)c(C3CC3)nn12` [GSK2358994], for which the “%Inh” value in the experiment with KIT-autoinhibited is 15%; in the experiment with KIT it was 0%; in the experiment on LATS1 it was 0%; in the experiment with LATS2 it was 27%; with LCK, 23%; in the experiment on LIMK1 it was 9%. Further, the “%Inh” value in the experiment on LIMK2 is reported as 8%; in the experiment on LKB1 it was 15%; in the experiment on LOK, 0%; with LRRK2, 0%; in the experiment on LTK (1 µM) it was 0%; in the experiment on LYN, 0%. In addition, the “%Inh” value with LZK came out at 0%; in the experiment on MAK, 0%; in the experiment with MAP3K15 it was 0%; in the experiment with MAP3K1 it was 14%; in the experiment on MAP3K2, 0%; in the experiment on MAP3K3, 0%. Moreover, the “%Inh” value is recorded as 19% in the experiment with MAP3K4 and 11% in the experiment with MAP4K2.

`COc1ccc(COc2cc(-n3cnc4ccccc43)sc2C(N)=O)cc1` [GSK1024304]: the “%Inh” value is listed as 0% in the experiment on KIT-autoinhibited; 23% with KIT; 0% in the experiment with LATS1; 0% in the experiment on LATS2; 16% with LCK; 10% with LIMK1. The “%Inh” value was 7% in the experiment on LIMK2; 1% in the experiment on LKB1; 0% in the experiment with LOK; 10% with LRRK2; 6% in the experiment with LTK (setting [1]); 0% in the experiment on LYN. Also, the “%Inh” value in the experiment on LZK, in the experiment with MAK, with MAP3K15, in the experiment with MAP3K1, with MAP3K2 and with MAP3K3 was 0% in each case. Also, the entries for the “%Inh” value in the experiment with MAP3K4 and in the experiment with MAP4K2 were 20% and 0%, respectively.

Consider `Cn1cc(-c2ccc3c(c2)CCN3C(=O)Cc2ccccc2Cl)c2c(N)ncnc21` [GSK2608885], for which the “%Inh” value came out at 4% in the experiment on KIT-autoinhibited; 99.9% in the experiment on KIT; 15% in the experiment with LATS1; 25% in the experiment on LATS2; 99.5% in the experiment on LCK; 32% in the experiment on LIMK1. Also, the “%Inh” value with LIMK2 is on record as 6%; with LKB1 it was 17%; with LOK, 99.8%; in the experiment with LRRK2, 0%; in the experiment on LTK (setting [1]) it was 55%; with LYN it was 99.2%. Besides, the “%Inh” value was determined as 0% in the experiment with LZK; 16% in the experiment on MAK; 0% with MAP3K15; 7% with MAP3K1; 91.1% in the experiment with MAP3K2; 82% with MAP3K3. Further, the “%Inh” value in the experiment with MAP3K4 was 86%; with MAP4K2, 10%.

Regarding `NS(=O)(=O)c1cccc(-c2ccc3ncc(N4CCOCC4)nc3c2)c1` [GSK1535721], the “%Inh” value was determined as 15% with KIT-autoinhibited; 14% in the experiment with KIT; 0% in the experiment on LATS1; 9% in the experiment with LATS2; 0% in the experiment with LCK; 0% with LIMK1. Moreover, the “%Inh” value worked out at 15% in the experiment with LIMK2; 3% in the experiment on LKB1; 0% in the experiment on LOK; 0% in the experiment with LRRK2; 8% in the experiment on LTK (setting [1]); 0% with LYN. The “%Inh” value in the experiment on LZK came out at 23%; in the experiment on MAK, 8%; with MAP3K15, 0%; with MAP3K1, 0%; with MAP3K2, 0%; in the experiment with MAP3K3, 0%. In addition, the “%Inh” value in the experiment with MAP3K4 is recorded as 0%; in the experiment with MAP4K2 it was 4%.

Take `O=C(Nc1cccc(-c2nn3ncccc3c2-c2ccnc(Nc3cccc(C(F)(F)F)c3)n2)c1)c1c(F)cccc1F` [GSK299495]: the “%Inh” value was 0% with KIT-autoinhibited; 98.7% with KIT; 13% in the experiment on LATS1; 6% in the experiment on LATS2; 98.2% in the experiment on LCK; 9% in the experiment on LIMK1. Besides, the “%Inh” value with LIMK2 came to 0%; in the experiment with LKB1, 0%; in the experiment with LOK it was 96.6%; with LRRK2, 0%; with LTK (setting [1]) it was 3%; in the experiment on LYN, 87%. Moreover, the “%Inh” value with LZK worked out at 12%; in the experiment with MAK, 0%; in the experiment on MAP3K15, 0%; in the experiment with MAP3K1, 15%; in the experiment on MAP3K2 it was 24%; in the experiment with MAP3K3, 0%. The entries for the “%Inh” value in the experiment on MAP3K4 and in the experiment on MAP4K2 were 33% and 0%, respectively.

On to `CC(C)Oc1ccc2c(-c3ccnc(Nc4ccc(N5CCN(C)CC5)cc4)n3)cnn2n1` [GW696155], for which the “%Inh” value was found to be 43% with KIT-autoinhibited; 91.1% with KIT; 0% with LATS1; 43% in the experiment with LATS2; 92.6% in the experiment with LCK; 85% in the experiment on LIMK1. Moreover, the “%Inh” value turned out to be 100% in the experiment on LIMK2; 73% with LKB1; 0% with LOK; 27% in the experiment on LRRK2; 0% in the experiment with LTK (setting [1]); 34% in the experiment with LYN. Further, the “%Inh” value with LZK came to 10%; in the experiment on MAK it was 0%; in the experiment with MAP3K15 it was 11%; in the experiment with MAP3K1 it was 39%; with MAP3K2, 83%; in the experiment with MAP3K3, 67%. In addition, the “%Inh” value was determined as 74% in the experiment with MAP3K4 and 28% in the experiment with MAP4K2.

Turning to `Fc1ccc(-c2ncn(CCCN3CCOCC3)c2-c2ccccn2)cc1` [SB-211742], the “%Inh” value was 0% in the experiment on KIT-autoinhibited; 0% in the experiment with KIT; 10% in the experiment on LATS1; 0% in the experiment on LATS2; 28% in the experiment on LCK; 0% in the experiment on LIMK1. The “%Inh” value in the experiment with LIMK2 is recorded as 0%; in the experiment on LKB1, 33%; with LOK, 8%; with LRRK2 it was 0%; with LTK (setting [1]), 11%; in the experiment on LYN, 0%. Besides, the “%Inh” value in the experiment on LZK, with MAK, in the experiment with MAP3K15, with MAP3K1, in the experiment on MAP3K2 and in the experiment on MAP3K3 was 0% each time. For the same compound, the “%Inh” value in the experiment with MAP3K4 is 18%; in the experiment with MAP4K2, 0%.

For `O=C(Nc1n[nH]c2cc(-c3cccc(F)c3)ccc12)C1CC1` [SB-735464], the “%Inh” value was 1% in the experiment with KIT-autoinhibited; 33% in the experiment on KIT; 0% with LATS1; 18% in the experiment with LATS2; 3% in the experiment with LCK; 0% in the experiment with LIMK1. The “%Inh” value was 0% in the experiment with LIMK2; 0% with LKB1; 6% in the experiment with LOK; 0% in the experiment on LRRK2; 0% in the experiment on LTK (setting [1]); 9% with LYN. Moreover, the “%Inh” value with LZK was determined as 2%; in the experiment with MAK, 3%; in the experiment on MAP3K15, 48%; in the experiment with MAP3K1, 22%; in the experiment with MAP3K2 it was 5%; in the experiment on MAP3K3, 10%. Besides, the “%Inh” value was 24% with MAP3K4 and 6% with MAP4K2.
